# Results with a measured potency or affinity are listed apart. The source made the active and inactive calls. No rule for the calls is given here.
# Assay: BHK-21 cell cytotoxicity, cytotoxicity control for flavivirus guanylyltransferase probe project, secondary screen (AID 624078)
smiles,measurement,value
Cn1c(=O)c2[nH]c(-c3ccccc3)c(O)c2n(C)c1=O,outcome,inactive

# Reference: PubChem BioAssay AID624078 (Southern Research Specialized Biocontainment Screening …, 2012)
